Laboratory results published in PubChem BioAssay AID488890 (Southern Research Specialized Biocontainment Screening …, 2010).
About 1,300 (0.41%) of roughly 320,000 compounds were called active. About 3% were inconclusive and are not listed. How the calls were made is not given here. Only a sample is shown. Results with a measured potency or affinity are listed apart.

assay: growth inhibition of non-replicating M. tuberculosis (AID 488890); conditions: Mycobacterium tuberculosis non-replicating, at 25 µM, stronger effect = higher value;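 further: plate controls were DMSO cells for no effect and high antibiotic wells for full effect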

SMILES | inhibition
CN1CCN(c2ccc(NC(=O)COc3cccc4ccccc34)cc2)CC1 | 47.4%
COc1ccc(C2Sc3nncn3N2Cc2ccc(C#N)cc2)cc1 (stereo unspecified) | 0.03%
C[C@H](NC(=O)OCc1ccccc1)C(=O)NNC(=O)[C@H](C)NC(=O)OCc1ccccc1 | 2.12%
C[C@H](NC(=O)OCc1ccccc1)c1nnc([C@H](C)NC(=O)OCc2ccccc2)o1 | 4.86%
Cc1ccc(C(=O)NNC(=O)CCC(=O)Nc2cc(C)on2)cc1 | 3.14%
CC(C)NC(=O)COc1ccc(OCc2ccccc2)cc1 | 62.9%
CCOCC(=O)Nc1ccc(OCc2ccccc2)cc1 | 17.7%
Cc1nc(SCCc2ccccc2)[nH]c(=O)c1C | 49.5%
CC1=C(C(=O)Nc2ccc(C)cc2C)C(c2ccc(C)o2)NC(=O)N1 (stereo unspecified) | -0.04%
COc1cccc(C(=O)CN(C(=O)c2ccc(Cl)cc2Cl)N2C(=O)c3ccccc3C2=O)c1 | -6.55%
O=C(O)c1ccc(CNCc2ccc(Cl)cc2)cc1 | 9.88%
Cn1cnc([N+](=O)[O-])c1Cl | -10.2%
Cc1cccc(Sc2c([N+](=O)[O-])ncn2C)c1 | 22.6%
N#Cc1ccc(OCC(=O)NCCN2CCOCC2)cc1 | 2.06%
CCOC(=O)C1(CCc2ccccc2)CCN(Cc2cnc(N(C)C)s2)CC1 | 3.68%
Clc1ccccc1CSc1nncn1NC/C=C/c1ccccc1 | 19.6%
CC(C(=O)NC1CCCc2ccccc21)N1C(=O)C2CCCCC2C1=O (stereo unspecified) | -6.5%
COc1ccc(NC(=O)NCCN2CCN(c3cccc(Cl)c3)CC2)cc1 | 31.4%
COc1ccc(N2CCN(CCCNC(=O)Nc3ccccc3)CC2)cc1 | 38.1%
CC1(C)CC(=O)C2=C(C1)N(c1ccc(F)cc1)C(=O)C2(O)C(F)(F)F (stereo unspecified) | -0.41%
Cc1cc(C(=O)Nn2cnc3ccccc3c2=O)ccc1[N+](=O)[O-] | -2.65%
Cn1c(=O)c([N+](=O)[O-])c(NCCc2ccccc2)c2ccccc21 | 30.3%
CC(C)c1c(C(=O)N/N=C/c2ccc(OCc3ccc(F)cc3)cc2)nnn1-c1nonc1N | 1.61%
CCC(C(=O)c1ccc(O)cc1)c1ccccc1 (stereo unspecified) | 21.7%

SMILES | inhibition
CCCOc1ccc(C(=O)C(c2ccccc2)N2CCOCC2)cc1 (stereo unspecified) | 33.3%
CN(C)CC(c1ccccc1)c1ccccc1 | -13.3%
CC(CN1CCCC1)OC(=O)C(c1ccccc1)c1ccccc1 (stereo unspecified) | 10.8%
CCCCOc1ccc(C(O)C(CN2CCCCC2)c2ccccc2)cc1 (stereo unspecified) | 12.8%
CCOc1ccc(C(=O)C(c2ccccc2)N2CCOCC2)cc1 (stereo unspecified) | 56.8%
CCOC(=O)C(CN1CCCC1)c1ccccc1 (stereo unspecified) | 4.41%
CCOc1ccc(C(O)C(CN2CCOCC2)c2ccccc2)cc1 (stereo unspecified) | -1.32%
CCCCN(C(=O)Cc1ccc2c(c1)OCCO2)c1c(N)n(CCC)c(=O)[nH]c1=O | -17.1%
O=C(NCC(=O)N1CCN(C(c2ccccc2)c2ccccc2)CC1)c1ccc(Br)o1 | 13.5%
CCOc1ccc2nc(SCC(=O)N3CCN(C(=O)c4ccco4)CC3)sc2c1 | 28.7%
C/C(=N/NC(=O)c1cnccn1)c1ccncc1 | -12.7%
Cc1nc(Cl)c(S(N)(=O)=O)c(C)c1Cl | -6.51%
CC(C)Sc1nc2[nH]ncc2c(=O)[nH]1 | -7.65%
O=C(NCCO)c1ccc2c(c1)S(=O)(=O)c1ccccc1C2=O | -6.47%
Cc1ccc(S(=O)(=O)NC(=O)c2ccccc2F)cc1 | -3.32%
CCCOc1cccc(C(=O)NCCNC(=O)c2ccco2)c1 | -5.82%
N#Cc1ccccc1Cn1c(=O)n(CCC(=O)NCc2ccco2)c(=O)c2ccccc21 | 0.99%
CCC1(CC)C(=O)NN(c2ccccc2)C1=O | -21.9%
O=C(CCNC(=O)Cn1ccc2ccccc2c1=O)NCCN1CCc2ccccc2C1 | 19.7%
O=C(C1=NN[C@@H]2C(=O)N(c3cccc(C(F)(F)F)c3)C(=O)[C@H]12)c1ccc2ccccc2n1 | -0.67%
COc1ccc(C(O)(C2CCCCC2)C(CN2CCCC2)c2ccccc2)cc1 (stereo unspecified) | 47%
COc1ccc(C(=O)C(c2ccccc2)N2CCOCC2)cc1 (stereo unspecified) | 18.6%
COc1ccc(C2C(C(=O)N3CCN(c4ccccc4)CC3)c3ccccc3C(=O)N2C)cc1 (stereo unspecified) | 16.5%
Cc1ccc(S(=O)(=O)N2CCCCC2C(=O)Nc2ccc(N(C)C)cc2)cc1 (stereo unspecified) | 20%

SMILES | inhibition
CCOC(=O)C(=O)Nc1cc(C)nn1-c1nc2ccccc2[nH]1 | 73.2%
COc1cccc(OC)c1C(=O)Nc1cc(C)nn1-c1nc2ccccc2[nH]1 | 20.1%
Cc1cc(NC(=O)c2ccccc2)n(-c2nc3ccccc3[nH]2)n1 | 49.6%
Cc1cc(NC(=O)c2c(F)cccc2F)n(-c2nc3ccccc3[nH]2)n1 | 76.6%
Cc1cc(Nc2ccccc2)n(-c2ccccc2)n1 | 6.71%
Cc1cc(NC(=O)c2cccs2)n(-c2nc3ccccc3[nH]2)n1 | 76.4%
Cc1cc(Nc2ccccc2)n(-c2ccc(Br)cc2)n1 | 66.6%
Cc1cc(NC(=O)c2ccc(F)cc2F)n(-c2nc3ccccc3[nH]2)n1 | 14.7%
Cc1ccsc1C(=O)N1CCC(N2CCC(C(=O)NCC3CCCO3)CC2)CC1 (stereo unspecified) | 1.59%
C[C@H](NC(=O)[C@@H]1CSC2c3ccccc3C(=O)N21)C(=O)NC1CCCC1 (stereo partly specified) | -7.65%
CCc1ccc(OCC(=O)O/N=C(\N)c2ccncc2)cc1 | 35.7%
COc1ccc(N2CCN(CC(O)COCc3ccccc3)CC2)cc1 (stereo unspecified) | -6.85%
Cc1cc(Nc2nc3ccccc3[nH]c2=O)n(-c2ccccc2)n1 | 3.53%
Cc1cc(NC(=O)CC#N)n(-c2nc3ccccc3[nH]2)n1 | -8.39%
Cc1cc(F)ccc1NC(=O)c1cc(S(=O)(=O)N2CCCC2)cn1C | -14.1%
O=[N+]([O-])c1cccc(-c2nc(-c3ccncc3)no2)c1 | 1.9%
O=[N+]([O-])c1ccc(-c2nc(-c3ccncc3)no2)cc1 | -0.83%
COc1ccc(Oc2cccc(Cl)c2CNC(=O)c2ccccc2C(=O)O)cc1 | 22.3%
CC1=Nc2ccccc2/C1=C/c1c(O)n(C)c(=O)[nH]c1=O | 3.78%
CC1=Nc2ccccc2/C1=C/c1sc(=O)n(CC(=O)N2CCCC2)c1O | 24%
COc1ccc(NC(=O)CN(C)C(=O)c2ccccc2Sc2ncnc3sc(C)c(C)c23)cc1 | 19.2%
CC(C)(C)C(=O)CN1C(=O)NC(c2ccccc2)(c2ccccc2)C1=O | 0.55%
CCCCCOC(=O)C1=C(C)Nc2ncnn2C1c1cccs1 (stereo unspecified) | 21.8%
